Screens: PubChem BioAssay, National Center for Advancing Translational Sciences (NCATS)
KB-3-1 cytotox: KB-3-1 parental cell cytotoxicity; KB-3-1 viability, CellTiter-Glo ATP luminescence, 72 h; Potency, µM (titrated, usually from 46.1 µM), hits mostly cytotoxic; 1.4% of 400,000 active; note: nearly all actives have a fitted effect of over 60% in size
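Here the drug-naive KB-3-1 line serves as comparator for MDR sub-line selectivity; cells received compound titrations, 72 h at 37 °C, then CellTiter-Glo readout.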
HT1080-NT tox: kills 2HG-producing HT-1080-NT fibrosarcoma cells; HT-1080-NT fibrosarcoma viability, CellTiter-Glo ATP luminescence, 48 h; Potency, µM (doses to about 46.1 µM), inactives show top-dose activity, negative = less viability, most hits filed as cytotoxic; 1.6% of 360,000 active; AID 686970;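 note: NT is the 2HG producing partner of a matched IDH1 knockdown line; 0% = DMSO-treated cells and -100% = media-only wells without cells; nearly all actives have a fitted effect of over 55% in size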
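Read-out is CellTiter-Glo luminescence after 10 minutes at room temperature, following 48 hours' compound treatment of HT-1080-NT cells (750 cells/well, RPMI, 5% FBS, 37 degrees C).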
HT1080 IDH1KD tx: kills HT-1080 cells with IDH1 knockdown | 2% of 360,000 active | AID 686971 | Potency, µM (titrated, usually from 46.1 µM), without a hit: at the top dose activity, negative = toxicity, actives largely listed as cytotoxic | HT-1080 IDH1 knockdown viability, ATP luminescence, 48 h;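 note: 0% = DMSO wells and -100% = cell-free medium wells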
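Luminescent ATP read-out (CellTiter-Glo, 10 min at room temperature) after 48 h compound exposure at 37 °C gave viability of IDH1-knockdown HT-1080 cells. Activity was normalised to DMSO and cell-free wells, then fitted as concentration-response curves.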
KB-V1 cytotox: KB-V1 MDR subline cytotoxicity. KB-V1 MDR cells viability, CellTiter-Glo, 72 h. Potency, µM (highest dose often 46.1 µM), usual class: cytotoxic. 3.4% of 400,000 active. AID 1347076; note: nearly all actives have a fitted effect of over 60% in size
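Cytotoxicity via CellTiter-Glo luminescence after 72 h compound exposure at 37 degrees C. Cells: drug-selected KB-V1 line, DMEM phenol-red free plus 10% FBS. Compounds tested at multiple concentrations; normalized data fitted to concentration-effect curves.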
* hit, by the source's call; i = inactive; ? = inconclusive; . = not tested or not shown. Most compounds without a hit are left out; they make up all but 5.7% or so of the library. Calls come from the whole dose curve; as a rule, active = well fitted curve in the direction sought with a large enough effect; inconclusive = small, poorly fitted or top-dose-only effect, or another doubt; inactive = no such curve, though single readings can be large; an effect the other way counts as inactive or inconclusive. Unless noted, % is set by controls: 0 for no effect and ±100 for the full control effect; potency is the fitted concentration of half-maximal effect.

SMILES | KB-3-1 cytotox | HT1080-NT tox | HT1080 IDH1KD tx | KB-V1 cytotox
COc1ccc(OC)c(NS(=O)(=O)c2ccc(Cl)s2)c1 | ? | ? | ? | 16µM*
CCCCCCCCN1[C@@H](CC(=O)OC)c2ccc(/C=C/C(=O)OC)cc2S1(=O)=O | i | . | . | i
CCn1c(=O)c2cc(C(=O)NCCc3ccc(OC)c(OC)c3)sc2c2ccccc21 | i | . | . | ?
CCN(CC)C(=O)c1sc2nc(-c3ccc(OC)cc3)cn2c1C | i | -1% | 1% | 3.7µM*
Cc1ccc(CNC(=O)c2c[nH]c3ccc(S(=O)(=O)Nc4ccc(C(C)C)cc4)cc3c2=O)cc1 | i | . | . | i
NC(=O)c1ccc(Nc2nc(C(N)COCc3ccccc3)cs2)cc1 (stereo not drawn) | i | -1% | 2% | i
Cc1ccc(C(OCC(O)CN2CCCCC2)c2ccccc2)cc1 (stereo not drawn) | i | -10% | 0% | i
O=C(NCCOc1ccccc1F)c1cccc(S(=O)(=O)N2CCN(c3ccccc3)CC2)c1 | i | -3% | -2% | 13µM*
c1cncc(-c2nc(N3CCOCC3)c3ccccc3n2)c1 | i | ? | -26% | ?
Cn1c(=O)c2cc(S(=O)(=O)NCCC(=O)N3CC=C(c4ccccc4)CC3)ccc2n(C)c1=O | i | 2% | -8% | 23µM*
Cc1nnsc1C(=O)N/N=C/c1ccc2ccccc2c1O | i | 4.1µM* | 3.7µM* | i
CC(=O)N1CCc2c(sc(NC(=O)c3ccc([N+](=O)[O-])o3)c2C#N)C1 | ? | 1.8µM* | 2.9µM* | i
COc1ccc(-n2c(-c3ccco3)nc3c(cnn3-c3ccc(Cl)cc3)c2=O)cc1 | ? | . | . | i
CCC(C(=O)NCc1ccc2c(c1)CCN2C(=O)c1ccc(F)cc1)c1ccccc1 (stereo not drawn) | ? | . | . | i
CC(=O)Nc1ccc(NS(=O)(=O)c2cc(-c3cnc(C4CC4)o3)ccc2C)cc1 | i | -4% | -6% | ?
FC(F)(F)c1cccc(N2CCN(c3ccc4nnc(-c5ccccc5)n4n3)CC2)c1 | i | -2% | -12% | 16µM*
COc1ccc(C(=O)OCC(=O)c2c[nH]c3ccccc23)cc1OC | i | -6% | -16% | i
O=c1cc(O)c2c(=O)n(C3CCCCC3)c3ccccc3c2o1 | ? | 5% | ? | 4.1µM*
CCC(C)c1ccc(NC(=O)Nc2cnccn2)cc1 (stereo not drawn) | 3.3µM* | ? | 8.2µM* | ?
COC(=O)C1CCN(c2ccc([N+](=O)[O-])cc2[N+](=O)[O-])CC1 | i | -1% | 6% | 16µM*
CC(C)c1ccc(S(=O)(=O)N2CCN(C(C)C(=O)N3CCCC3)CC2)cc1 (stereo not drawn) | i | 3% | -5% | 26µM*
O=c1[nH]c(N/N=C\c2ccc3c(c2)OCO3)nc2ccccc12 | ? | 2% | -11% | i
Cc1ccc(CNC(=O)c2cn(C)c3ccc(S(=O)(=O)N4CCC(C)CC4)cc3c2=O)cc1 | i | . | . | i
CCn1cc(CN(C)C(=O)/C=C/c2ccc([N+](=O)[O-])cc2)c(C)n1 | i | 1% | -2% | 18µM*
CCc1ccc(CNC(=O)c2cc3c(s2)-c2ccccc2OC3)cc1 | 15µM* | . | . | ?
SMILES | KB-3-1 cytotox | HT1080-NT tox | HT1080 IDH1KD tx | KB-V1 cytotox
c1ccc(CCN2CCN(c3ncnc4c3cnn4-c3ccccc3)CC2)cc1 | ? | 2% | -1% | i
CCOc1ccc(-c2nnn(CC(=O)c3cc(OC)ccc3OC)n2)cc1 | 15µM* | 20% | 3% | 5.2µM*
CCc1ccc2[nH]c(=O)c(C3C(C#N)=C(N)Oc4c3ccc3cccnc43)cc2c1 (stereo not drawn) | ? | ? | ? | 2.3µM*
COc1ccc(C=NNC(=S)NN=Cc2ccc(OC)c(OC)c2)cc1OC | 0.46µM* | -20% | -17% | 0.23µM*
CCn1c2ccccc2c2nc3cc(OC)c(OC)cc3nc21 | ? | ? | ? | 2.1µM*
Cc1cc(C)c(OCC(=O)Nc2nc(-c3ccccn3)cs2)c(C)c1 | ? | -19% | ? | 6.5µM*
